Compound activity (PubChem BioAssay)
FMDV inh – foot and mouth disease virus antiviral activity; AID 1159524; FMDV antiviral cell-based qHTS; Potency, µM (highest dose often 57.9 µM), hits mostly inhibitors; 1.2% of 410,000 active; calls by dose curve; tested in HEK293T cells; also: read-out not given here; nearly all actives have a fitted effect of over 45% in size
HCV inhibitor – HCV inhibition. Huh7.5.1 HCVcc-Cre infection, luciferase reporter, 44 h. Potency, µM (top dose mostly 41.8 µM), usual class: inhibitors. 3.4% of 340,000 active. AID 651820
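Reporter virus HCVcc-Cre (~0.5 moi) infects cells exposed to compound; seeding density 1,000 cells/well with 4 h settling beforehand. Luminescence, 15 sec read, taken 44 h post-infection following a 15 min RT substrate incubation.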
HCMV antiviral – human cytomegalovirus inhibition | HFF cells, HCMV-luciferase reporter, 72 h; stronger effect = lower value | activity change, negative = inhibition, % at 57.5 µM | 4.5% of 410,000 active | AID 1259415; in the data active = activity change below about -60%; inconclusive = no clear call, values can overlap the other calls; inactive = above about -39%
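Inhibition of viral replication was scored as loss of reporter luminescence in HFFs infected with HCMV-luciferase (MOI 1 PFU/cell) for 72 h; compounds tested at 2 doses, normalized to buffer and Salinomycin controls.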
AmpC detergent – inhibitors of E. coli AmpC beta-lactamase with detergent | P00811 | 0.041% of 370,000 active | Potency, µM (highest dose often 114 µM), most hits filed as inhibitors | AmpC hydrolysis of nitrocefin, absorbance 480 nm, 0.01% Triton; also: nearly all actives have a fitted effect of over 25% in size
Target sequence (P00811 whole entry, looked up): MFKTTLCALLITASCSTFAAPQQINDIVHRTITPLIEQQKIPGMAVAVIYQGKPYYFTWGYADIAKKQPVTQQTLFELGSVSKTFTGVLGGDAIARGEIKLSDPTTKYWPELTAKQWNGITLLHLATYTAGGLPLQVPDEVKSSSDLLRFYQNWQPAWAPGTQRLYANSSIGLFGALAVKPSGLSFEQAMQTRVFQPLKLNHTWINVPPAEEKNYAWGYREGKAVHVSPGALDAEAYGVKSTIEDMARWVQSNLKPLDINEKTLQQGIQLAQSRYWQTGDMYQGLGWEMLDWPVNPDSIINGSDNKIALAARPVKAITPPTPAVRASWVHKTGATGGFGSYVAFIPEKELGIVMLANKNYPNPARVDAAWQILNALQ
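AmpC (5.3 nM in the dispensed reagent) in 20 mM phosphate pH 7.0 with 0.01% (detergent screen) or 0.0001% Triton X-100 was preincubated with compounds for 15 min at room temperature. Nitrocefin was then added from an 800 uM solution, and hydrolysis was followed at 480 nm.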
AmpC no deterg – inhibitors of E. coli AmpC beta-lactamase without detergent; AmpC nitrocefin hydrolysis, absorbance 480 nm, 0.0001% Triton; Potency, µM (highest dose often 57.1 µM), actives largely listed as inhibitors; 0.52% of 330,000 active; AID 485341; also: nearly all actives have a fitted effect of over 20% in size
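AmpC (5.3 nM in the dispensed reagent) in 20 mM phosphate pH 7.0 with 0.01% (detergent screen) or 0.0001% Triton X-100 was preincubated with compounds for 15 min at room temperature. Nitrocefin was then added from an 800 uM solution, and hydrolysis was followed at 480 nm.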
Large screens that a line does not name were inactive. Only some compounds are listed: those with a hit (about 7.3% of all), similar ones and a draw of the others. Unless noted, calls follow the shape of the dose curve; as a rule, active = well fitted curve in the direction sought with a large enough effect; inconclusive = small, poorly fitted or top-dose-only effect, or another doubt; inactive = no such curve, though single readings can be large; an effect the other way counts as inactive or inconclusive.

CC1(C(=O)OCc2cc(=O)n3cc(Br)ccc3n2)CC1(Cl)Cl (stereo unspecified)	none
CCCNC(=O)c1cc2c(c(-c3cccc(-c4ccc(F)cc4)c3)n1)[C@@H](CCO)N(S(=O)C(C)(C)C)C2 (stereo partly specified)	FMDV inh inconclusive, HCMV antiviral -95.8 (no result: HCV inhibitor, AmpC detergent, AmpC no deterg)
O=c1c2sccc2n(Cc2cc(=O)n3cc(Cl)ccc3n2)c(=O)n1-c1ccccc1	none (no result: HCV inhibitor, AmpC no deterg)
COc1ccccc1C(=O)COC(=O)c1ccc(-n2cnnn2)cc1	HCV inhibitor 10µM
Cc1ccc(S(=O)(=O)N2CCOCC2)cc1NC(=O)c1cc2c(s1)CCC2	none
Cc1ccc(C(=O)N2CCCC(N3CCN(c4ccccc4C)CC3)C2)c(=O)[nH]1 (stereo unspecified)	HCMV antiviral -70
Cc1cccc(Cc2nnc(CCC(=O)N(CC3CC3)CC3CCCO3)o2)c1 (stereo unspecified)	none
Cn1c2ccccc2c(=O)c2cc(C#CC3(O)CCCCC3)ccc21	FMDV inh 25µM, AmpC detergent inconclusive
CC1CN(S(=O)(=O)c2ccc(C(=O)Nc3ccccc3F)cc2)CC(C)O1 (stereo unspecified)	FMDV inh inconclusive, HCMV antiviral inconclusive (no result: AmpC detergent)
O=[N+]([O-])c1cc(-c2nc(-c3ccccc3)no2)ccc1N1CCCCC1	HCMV antiviral -88 (no result: HCV inhibitor, AmpC no deterg)
Cc1ccc(CNC(=O)c2c(Nc3c(C)cccc3C)sc(C(=O)c3ccccc3)c2N)cc1	none (no result: HCV inhibitor, AmpC no deterg)
C=C1CCN(c2ccc(C(=O)NCCC)cc2[N+](=O)[O-])CC1	HCV inhibitor 10µM (no result: AmpC detergent, AmpC no deterg)
Cc1cnc(NC(=O)Nc2ccc(OCc3ccccc3)cc2)c(Br)c1	HCV inhibitor inconclusive
O=C(N/N=C/c1cn(-c2ccccc2)nc1-c1cccnc1)c1ccccc1	HCV inhibitor inconclusive
CC(=O)c1cccc(NC(=O)c2ccc(CN3CCc4ccccc4C3)cc2)c1	FMDV inh inconclusive, HCV inhibitor 11µM
CCCCn1c(SCC(=O)c2ccccc2)nc2c(sc3ccccc32)c1=O	none (no result: HCV inhibitor, AmpC no deterg)
Cc1cc(Cl)c2oc(C(=O)NCCN3CCCCC3CO)c(C)c2c1 (stereo unspecified)	AmpC detergent inconclusive (no result: HCV inhibitor)
CCCc1cc(=O)oc2c3c(cc(OCC(=O)NCc4ccccn4)c12)OC(C)(C)CC3	HCV inhibitor 10µM, HCMV antiviral inconclusive
CCCCCN1C(C(=O)c2ccccc2)=C(NC(C)=O)c2ccccc2S1(=O)=O	HCMV antiviral -70.0 (no result: HCV inhibitor, AmpC no deterg)
CN1CCN(CC(O)COC(c2ccccc2)c2ccccc2)CC1 (stereo unspecified)	HCV inhibitor 16µM, HCMV antiviral inconclusive, AmpC detergent inconclusive
Cc1cccc(NC(=S)Nc2cccc(C(F)(F)F)c2)n1	none
COCCNC(=S)Nc1ccc(Cl)c(Cl)c1	HCMV antiviral inconclusive
CCN1C(=O)c2ccccc2Sc2ccc(NC(=O)Nc3ccc(Br)c(C)c3)cc21	FMDV inh inconclusive, HCMV antiviral -102 (no result: HCV inhibitor, AmpC no deterg)
S=C(NCc1cccs1)Nc1cc(Cl)cc(Cl)c1	HCV inhibitor inconclusive, HCMV antiviral -100, AmpC detergent inconclusive, AmpC no deterg inconclusive
O=[N+]([O-])c1cc(-c2nc(-c3ccncc3)no2)cc([N+](=O)[O-])c1	HCV inhibitor inconclusive
CCCCC(CC)CNC(=O)c1cc2ccccc2c(=O)o1 (stereo unspecified)	none
Cc1ccc(C(=O)Nc2cccc(C(=O)O)c2)cc1S(=O)(=O)N1CCOCC1	none (no result: FMDV inh)
O=C(CCS(=O)(=O)c1cc(Br)cc2c1N(C(=O)C1CC1)CC2)Nc1ccc(F)cc1	none (no result: HCV inhibitor, AmpC no deterg)
CCOc1ccc(CNC(=O)C(C)n2nc(C)c3c(C)n(-c4ccccc4)nc3c2=O)cc1 (stereo unspecified)	HCMV antiviral inconclusive, AmpC detergent inconclusive
COC(=O)C1=C(c2ccccc2)c2ccccc2S(=O)(=O)N1CC(=O)Nc1cc(C)ccc1C	none (no result: HCV inhibitor, AmpC no deterg)
COc1cc(/C=N/NC(=O)c2ccc3ccccc3c2)ccc1Oc1ccc([N+](=O)[O-])cn1	FMDV inh inconclusive, HCV inhibitor 3.5µM, HCMV antiviral inconclusive
NS(=O)(=O)c1ccc(CCNC(=O)c2cc(-c3cc(Cl)ccc3O)n[nH]2)cc1	HCMV antiviral -80
CCc1ccc(C(=O)N/N=C/c2ccncc2)s1	HCV inhibitor 12.6µM, AmpC detergent inconclusive
COc1ccc(CCNC(=O)C2c3ccccc3C(=O)N2Cc2ccccc2)cc1OC (stereo unspecified)	none (no result: HCV inhibitor, AmpC no deterg)
CCOc1cccc(C(=O)N(Cc2ccc(N(C)C)cc2)CC2CCCO2)c1 (stereo unspecified)	none (no result: HCV inhibitor, AmpC no deterg)
COc1ccc(Nc2nnc(SC(C(=O)Nc3cc(C)ccc3C)c3ccccc3)s2)cc1 (stereo unspecified)	HCV inhibitor inconclusive, HCMV antiviral -100, AmpC detergent inconclusive
CCN(CC)c1ccc(NC(=O)COc2ccc(-n3cnnn3)cc2)cc1	HCV inhibitor 22µM (no result: AmpC detergent)
CCC(C(=O)OCC(=O)c1c(N)n(CC(C)C)c(=O)n(C)c1=O)c1ccccc1 (stereo unspecified)	FMDV inh 40µM, HCV inhibitor inconclusive, HCMV antiviral inconclusive
Cc1cc(C(=O)NCCc2ccc(Cl)cc2)c2ccccc2n1	FMDV inh inconclusive
O=C(c1cccc(S(=O)(=O)N2CCCCC2)c1)N1CCCCC1	none
O=S(=O)(c1ccc(-c2csc(=Nc3ccc(OC(F)(F)Cl)cc3)n2CCCO)cc1)N1CCCC1	FMDV inh inconclusive, HCMV antiviral -100 (no result: HCV inhibitor, AmpC no deterg)
Cc1ccc2c(c1)N(C(=O)CCC(=O)Nc1ccccc1Cl)CC(C)O2 (stereo unspecified)	none
N[C@@H](CCC(=O)N[C@@H](CS)C(=O)NCC(=O)O)C(=O)O	none (no result: HCV inhibitor, HCMV antiviral, AmpC detergent, AmpC no deterg)
C#CCOCCOCCOCCNc1nc(N2CCN(C(=O)Cn3cc(CCO)nn3)CC2)nc(N2CCN(C(=O)Cn3cc(CCO)nn3)CC2)n1	none (no result: AmpC detergent, AmpC no deterg)
CCCCN1C(C(=O)c2ccccc2)=C(OC(=O)CC)c2ccccc2S1(=O)=O	HCMV antiviral -107.3 (no result: HCV inhibitor, AmpC no deterg)
C[C@H](CO)N1C[C@H](C)[C@@H](CN(C)C(=O)NC2CCCCC2)Oc2c(NC(=O)C3CC3)cccc2C1=O	HCMV antiviral -100 (no result: AmpC detergent)
CC(=O)c1ccc(OCC(O)CN2CCN(c3ccc(F)cc3)CC2)cc1 (stereo unspecified)	none
CCOC(=O)[C@]12Cc3c(cc(OC)c(OC)c3OC)[C@H]1N(Cc1ccccc1)C(=O)c1cc(OC)ccc12	FMDV inh 17.8µM, HCMV antiviral -107.2 (no result: HCV inhibitor, AmpC detergent, AmpC no deterg)
CCCN(CCC)S(=O)(=O)c1ccc(C(=O)N2CCC(=O)c3ccccc32)cc1	HCMV antiviral -60.3
Cc1cc(C)c(-c2csc(-c3cc4ccccc4oc3=O)n2)cc1C	none (no result: HCV inhibitor, AmpC no deterg)
O=C(Nc1ccccc1Cl)NN1CCCCCC1	none (no result: AmpC detergent, AmpC no deterg)
O=C(Nc1ccc(S(=O)(=O)Nc2nccs2)cc1)c1ccc(F)c(S(=O)(=O)N2CCOCC2)c1	HCMV antiviral inconclusive, AmpC detergent inconclusive, AmpC no deterg 7.9µM
